In the supplement of paper PMC12645437, “Orthogonal IMiD-Degron Pairs Induce Selective Protein Degradation in Cells” (ACS Chemical Biology, 2025):
Over roughly 8,300 sequences, “log2 fold change of degron read counts, EGFP-low vs EGFP+ sorted cells (limma voom), compound-induced degradation” has its median near -1.1; the highest 2% begin near 3.2. This is one part of a sample in which the highest values are shown more often than they occur.

Biological target: T1, CRBN, Q96SW2
T1 chain: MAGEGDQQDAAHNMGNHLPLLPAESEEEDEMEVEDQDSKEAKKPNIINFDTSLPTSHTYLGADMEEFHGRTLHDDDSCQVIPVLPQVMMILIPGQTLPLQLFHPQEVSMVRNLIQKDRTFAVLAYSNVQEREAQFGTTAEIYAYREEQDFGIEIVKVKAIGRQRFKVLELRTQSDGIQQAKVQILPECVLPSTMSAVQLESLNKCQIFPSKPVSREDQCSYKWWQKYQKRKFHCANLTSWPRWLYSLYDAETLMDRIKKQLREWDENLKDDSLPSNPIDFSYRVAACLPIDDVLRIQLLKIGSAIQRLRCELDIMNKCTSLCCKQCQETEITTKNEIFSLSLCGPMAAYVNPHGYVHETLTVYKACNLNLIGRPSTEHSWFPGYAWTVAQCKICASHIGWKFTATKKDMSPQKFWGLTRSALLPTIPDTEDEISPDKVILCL
Assay: log2 fold change of degron read counts, EGFP-low vs EGFP+ sorted cells (limma voom), compound-induced degradation; higher = more compound-induced degradation of the degron-EGFP fusion; degrons are variants of IKZF1/3 zinc finger 2; compound dose not given here
Settings: Jurkat, 18 h

[1] = compound: compound 19 (5-tert-butyl-thalidomide)
[2] = compound: compound 22 (5-morpholino-thalidomide)
[3] = compound: compound 33 (diphenyl IMiD analogue)
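Further: pooled lentiviral library of zinc finger degron-EGFP fusions in mCherry-positive Jurkat cells, FACS-sorted after compound exposure, with degron abundance counted by next-generation sequencing.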

## LKCNQCGFCCTQKGNLLRHIKL [46L_47K_49N_50Q_52G_53F_54C_55C_67L_, Q9UKT9]
[1]
  log2 fold change of degron read counts: -2.31
[2]
  log2 fold change of degron read counts: -2.82
[3]
  log2 fold change of degron read counts: -2.5
compound: thalidomide
  log2 fold change of degron read counts: -1.52

## LFCEICGFDCTQKGNLLRHIKL [46L_47F_49E_50I_52G_53F_54D_55C_67L_, Q9UKT9]
[1]
  log2 fold change of degron read counts: -1.8
[2]
  log2 fold change of degron read counts: -2.4
[3]
  log2 fold change of degron read counts: -2.23
compound: thalidomide
  log2 fold change of degron read counts: -1.77

## FICNQCGACFTQKGNLLRHIKL [46F_47I_49N_50Q_52G_53A_54C_55F_67L_, Q9UKT9]
[1]
  log2 fold change of degron read counts: -2.25
[2]
  log2 fold change of degron read counts: -1.71
[3]
  log2 fold change of degron read counts: -0.536
compound: thalidomide
  log2 fold change of degron read counts: -1.25

## FKCPICGHAFTQKGNLLRHIKL [46F_47K_49P_50I_52G_53H_54A_55F_67L_, Q9UKT9]
[1]
  log2 fold change of degron read counts: -2.73
[2]
  log2 fold change of degron read counts: -2.8
[3]
  log2 fold change of degron read counts: -3.02
compound: thalidomide
  log2 fold change of degron read counts: -2

## FHCPICGHWFTQKGNLLRHIKL [46F_47H_49P_50I_52G_53H_54W_55F_67L_, Q9UKT9]
[1]
  log2 fold change of degron read counts: -1.67
[2]
  log2 fold change of degron read counts: -2.48
[3]
  log2 fold change of degron read counts: -1.12
compound: thalidomide
  log2 fold change of degron read counts: -1.62

## FECEICGAGFTQKGNLLRHIKL [46F_47E_49E_50I_52G_53A_54G_55F_67L_, Q9UKT9]
[1]
  log2 fold change of degron read counts: 1.97
[2]
  log2 fold change of degron read counts: -1.47
[3]
  log2 fold change of degron read counts: 0.9
compound: thalidomide
  log2 fold change of degron read counts: 1.53

## FYCEICGAGFTQKGNLLRHIKL [46F_47Y_49E_50I_52G_53A_54G_55F_67L_, Q9UKT9]
[1]
  log2 fold change of degron read counts: 3.64
[2]
  log2 fold change of degron read counts: 3.17
[3]
  log2 fold change of degron read counts: 2.39
compound: thalidomide
  log2 fold change of degron read counts: 0.707

## FWCEICGAGFTQKGNLLRHIKL [46F_47W_49E_50I_52G_53A_54G_55F_67L_, Q9UKT9]
[1]
  log2 fold change of degron read counts: 3.64
[2]
  log2 fold change of degron read counts: 2.88
[3]
  log2 fold change of degron read counts: 1.29
compound: thalidomide
  log2 fold change of degron read counts: -0.285

## FLCEICGAGFTQKGNLLRHIKL [46F_47L_49E_50I_52G_53A_54G_55F_67L_, Q9UKT9]
[1]
  log2 fold change of degron read counts: 2.55
[2]
  log2 fold change of degron read counts: -0.336
[3]
  log2 fold change of degron read counts: 1.28
compound: thalidomide
  log2 fold change of degron read counts: 0.798

## FQCEICGAGFTQKGNLLRHIKL [46F_47Q_49E_50I_52G_53A_54G_55F_67L_, Q9UKT9]
[1]
  log2 fold change of degron read counts: 2.81
[2]
  log2 fold change of degron read counts: 1.87
[3]
  log2 fold change of degron read counts: 1.48
compound: thalidomide
  log2 fold change of degron read counts: 3.09

## FGCEICGAGFTQKGNLLRHIKL [46F_47G_49E_50I_52G_53A_54G_55F_67L_, Q9UKT9]
[1]
  log2 fold change of degron read counts: 2.12
[2]
  log2 fold change of degron read counts: 0.308
[3]
  log2 fold change of degron read counts: 1.02
compound: thalidomide
  log2 fold change of degron read counts: -0.108

## FGCNICGALFTQKGNLLRHIKL [46F_47G_49N_50I_52G_53A_54L_55F_67L_, Q9UKT9]
[1]
  log2 fold change of degron read counts: -0.269
[2]
  log2 fold change of degron read counts: 0.462
[3]
  log2 fold change of degron read counts: 1.6
compound: thalidomide
  log2 fold change of degron read counts: -0.293

## FTCEICGRVFTQKGNLLRHIKL [46F_47T_49E_50I_52G_53R_54V_55F_67L_, Q9UKT9]
[1]
  log2 fold change of degron read counts: -2.27
[2]
  log2 fold change of degron read counts: -1.55
[3]
  log2 fold change of degron read counts: -0.702
compound: thalidomide
  log2 fold change of degron read counts: -0.137

## FRCPICGRLFTQKGNLLRHIKL [46F_47R_49P_50I_52G_53R_54L_55F_67L_, Q9UKT9]
[1]
  log2 fold change of degron read counts: -1.83
[2]
  log2 fold change of degron read counts: -0.827
[3]
  log2 fold change of degron read counts: 0.758
compound: thalidomide
  log2 fold change of degron read counts: 0.687

## FDCPICGRMFTQKGNLLRHIKL [46F_47D_49P_50I_52G_53R_54M_55F_67L_, Q9UKT9]
[1]
  log2 fold change of degron read counts: -0.392
[2]
  log2 fold change of degron read counts: -0.463
[3]
  log2 fold change of degron read counts: 1.09
compound: thalidomide
  log2 fold change of degron read counts: 1.7

## FRCNQCGHRFTQKGNLLRHIKL [46F_47R_49N_50Q_52G_53H_54R_55F_67L_, Q9UKT9]
[1]
  log2 fold change of degron read counts: -2.19
[2]
  log2 fold change of degron read counts: -2.67
[3]
  log2 fold change of degron read counts: -2.63
compound: thalidomide
  log2 fold change of degron read counts: -2.17

## FECEVCGACFTQKGNLLRHIKL [46F_47E_49E_50V_52G_53A_54C_55F_67L_, Q9UKT9]
[1]
  log2 fold change of degron read counts: 0.0523
[2]
  log2 fold change of degron read counts: -1.58
[3]
  log2 fold change of degron read counts: 1.91
compound: thalidomide
  log2 fold change of degron read counts: 2.18

## FNCEVCGACFTQKGNLLRHIKL [46F_47N_49E_50V_52G_53A_54C_55F_67L_, Q9UKT9]
[1]
  log2 fold change of degron read counts: 2.1
[2]
  log2 fold change of degron read counts: 0.177
[3]
  log2 fold change of degron read counts: 0.1
compound: thalidomide
  log2 fold change of degron read counts: -0.55

## FACEVCGACFTQKGNLLRHIKL [46F_47A_49E_50V_52G_53A_54C_55F_67L_, Q9UKT9]
[1]
  log2 fold change of degron read counts: 3.76
[2]
  log2 fold change of degron read counts: 2.16
[3]
  log2 fold change of degron read counts: 1.45
compound: thalidomide
  log2 fold change of degron read counts: 0.401

## FGCEVCGACFTQKGNLLRHIKL [46F_47G_49E_50V_52G_53A_54C_55F_67L_, Q9UKT9]
[1]
  log2 fold change of degron read counts: 3.58
[2]
  log2 fold change of degron read counts: 2.6
[3]
  log2 fold change of degron read counts: 1.86
compound: thalidomide
  log2 fold change of degron read counts: 0.497

## FHCEVCGACFTQKGNLLRHIKL [46F_47H_49E_50V_52G_53A_54C_55F_67L_, Q9UKT9]
[1]
  log2 fold change of degron read counts: 2.22
[2]
  log2 fold change of degron read counts: 2.25
[3]
  log2 fold change of degron read counts: 1.49
compound: thalidomide
  log2 fold change of degron read counts: 0.274

## FDCEVCGACFTQKGNLLRHIKL [46F_47D_49E_50V_52G_53A_54C_55F_67L_, Q9UKT9]
[1]
  log2 fold change of degron read counts: 0.736
[2]
  log2 fold change of degron read counts: -1.47
[3]
  log2 fold change of degron read counts: 0.552
compound: thalidomide
  log2 fold change of degron read counts: -0.0895

## FCCEVCGACFTQKGNLLRHIKL [46F_47C_49E_50V_52G_53A_54C_55F_67L_, Q9UKT9]
[1]
  log2 fold change of degron read counts: 2.54
[2]
  log2 fold change of degron read counts: 2.27
[3]
  log2 fold change of degron read counts: 2.88
compound: thalidomide
  log2 fold change of degron read counts: 2.26

## FWCEVCGACFTQKGNLLRHIKL [46F_47W_49E_50V_52G_53A_54C_55F_67L_, Q9UKT9]
[1]
  log2 fold change of degron read counts: 3.64
[2]
  log2 fold change of degron read counts: 3.77
[3]
  log2 fold change of degron read counts: 2.8
compound: thalidomide
  log2 fold change of degron read counts: 1.25

## FKCEVCGACFTQKGNLLRHIKL [46F_47K_49E_50V_52G_53A_54C_55F_67L_, Q9UKT9]
[1]
  log2 fold change of degron read counts: -0.0189
[2]
  log2 fold change of degron read counts: -2.37
[3]
  log2 fold change of degron read counts: -2.27
compound: thalidomide
  log2 fold change of degron read counts: -0.751

## FFCEVCGACFTQKGNLLRHIKL [46F_47F_49E_50V_52G_53A_54C_55F_67L_, Q9UKT9]
[1]
  log2 fold change of degron read counts: 3.55
[2]
  log2 fold change of degron read counts: 3.51
[3]
  log2 fold change of degron read counts: 2.56
compound: thalidomide
  log2 fold change of degron read counts: 1.24

## LECNQCGFWCTQKGNLLRHIKL [46L_47E_49N_50Q_52G_53F_54W_55C_67L_, Q9UKT9]
[1]
  log2 fold change of degron read counts: -1.99
[2]
  log2 fold change of degron read counts: -1.69
[3]
  log2 fold change of degron read counts: -1.79
compound: thalidomide
  log2 fold change of degron read counts: -1.63

## FYCDICGAVFTQKGNLLRHIKL [46F_47Y_49D_50I_52G_53A_54V_55F_67L_, Q9UKT9]
[1]
  log2 fold change of degron read counts: 2.92
[2]
  log2 fold change of degron read counts: 2.45
[3]
  log2 fold change of degron read counts: 1.34
compound: thalidomide
  log2 fold change of degron read counts: -1.18
